KB-V1 MDR tox – KB-V1 MDR subline cytotoxicity | KB-V1 MDR cells viability, CellTiter-Glo, 72 h | Potency, µM (doses to about 46.1 µM), actives largely listed as cytotoxic | hit rate 3.4% among 400,000 | AID 1347076; further: on the % scale 0 is the no-effect control and ±100 the full control effect; nearly all actives have a fitted effect of over 60% in size
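Cytotoxicity toward P-gp-expressing KB-V1 cells was determined as loss of CellTiter-Glo luminescence after 72 h at 37 degrees C. Compounds were tested in quantitative HTS format across a concentration range, with curves fitted to normalized data.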
RGS4 inh – inhibitors of human regulator of G protein signaling 4. hit rate 0.039% among 390,000. Potency, µM (highest dose often 114 µM), without a hit: at the top dose activity change, negative = inhibition, hits mostly inhibitors. Transcreener GDP fluorescence polarization, RGS4-accelerated GTP hydrolysis. AID 504845. P49798; further: on the % scale 0 is the no-effect control and ±100 the full control effect; nearly all actives have a fitted effect of over 75% in size
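MLSMR compounds (23 nl, pin-transferred) preincubated 10 min at room temperature with a 500nM (2x) first reagent, then RGS4 at 900nM (2x) plus Transcreener GDP mix added; fluorescence polarization (620/688 nm) read before and after 90 min at 30 °C.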
KB-3-1 tox – kills parental KB-3-1 adenocarcinoma cells. KB-3-1 viability, CellTiter-Glo ATP luminescence, 72 h. Potency, µM (top dose mostly 46.1 µM), most hits filed as cytotoxic. hit rate 1.4% among 400,000. AID 1347075; further: on the % scale 0 is the no-effect control and ±100 the full control effect; nearly all actives have a fitted effect of over 60% in size
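Viability of parental KB-3-1 cells, measured by CellTiter-Glo luminescence, followed a 72 h incubation at 37 °C with pinned compounds in phenol-red-free DMEM containing 10% FBS.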
MCF10A rerep – DNA re-replication induction in MCF 10a cells | MCF 10A DNA re-replication, Hoechst nuclear intensity, 48 h | Potency, µM (top dose mostly 46.1 µM), inactives show at the top dose activity, positive = re-replication, most hits filed as activators | hit rate 2.9% among 350,000; further: % of control where 0% means no effect; nearly all actives have a fitted effect of over 50% in size
TSG101-PTAP inh – blocks PTAP/TSG101 interaction to inhibit HIV-1 budding; Fluorescence polarization, FITC-PTAP peptide / Tsg101 binding; Potency, µM (series often up to 115 µM), without a hit: at the highest dose activity change, negative = inhibition, hits mostly inhibitors; 340,000 tested, under 10 active; active means well fitted inhibition curve with a large enough effect in the main read-out, with a control signal flat, not every such curve was filed as active; inconclusive means small, poorly fitted or top-dose-only effect, or effect the other way, or a change in a side signal; inactive means no such curve, though single readings can be large or run the other way; further: % of control where 0% means no effect
Target sequence (Q99816 whole entry, looked up): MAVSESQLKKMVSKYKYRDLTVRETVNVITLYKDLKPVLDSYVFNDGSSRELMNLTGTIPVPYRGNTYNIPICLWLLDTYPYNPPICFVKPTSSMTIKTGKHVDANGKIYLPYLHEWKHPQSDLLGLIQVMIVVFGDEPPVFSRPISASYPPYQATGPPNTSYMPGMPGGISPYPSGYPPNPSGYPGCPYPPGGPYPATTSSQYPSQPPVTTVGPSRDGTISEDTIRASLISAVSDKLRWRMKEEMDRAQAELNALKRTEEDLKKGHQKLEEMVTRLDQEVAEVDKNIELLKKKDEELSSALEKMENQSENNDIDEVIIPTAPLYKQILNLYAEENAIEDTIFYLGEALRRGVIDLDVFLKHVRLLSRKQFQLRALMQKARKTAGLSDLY
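Tsg101 binding domain (10 uM final) was mixed with compound and a FITC-labeled PTAP peptide (50 nM final) in HEPES pH 7.5 buffer with NaCl, Tween 20, EDTA and TCEP; fluorescence polarization was read after 20 min at r.t.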
SW480 rerep – inducers of DNA re-replication in SW480 colon cancer cells | SW480 DNA re-replication, Hoechst DNA content imaging, 48 h | Potency, µM (doses to about 46.1 µM), without a hit: top-dose re-replication activation, actives largely listed as activators | hit rate 1.8% among 340,000; further: % of control where 0% means no effect; nearly all actives have a fitted effect of over 55% in size
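First, 250 cells per well were seeded. Next, compound or vehicle (23 nL) was pinned in, plates sat 48 hr at 37 C. Finally Hoechst was added for 40 min before fluorescence scanning.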
The depositor's hits bear a star; [ ] = another dose, or the depositor's remark. Most compounds without a hit are left out; they make up all but 6.6% or so of the library. Unless noted, the call rests on the fitted dose curve; in most records, active means well fitted curve in the direction sought with a large enough effect; inconclusive means small, poorly fitted or top-dose-only effect, or another doubt; inactive means no such curve, though single readings can be large; an effect the other way counts as inactive or inconclusive. Potency means the concentration at half of the fitted maximal effect.

Screening O=C(O)c1ccccc1C(=O)N1CCN(c2cccc(Cl)c2)CC1 returned KB-V1 MDR tox inactive, RGS4 inh -13%, KB-3-1 tox inactive, MCF10A rerep -1%, TSG101-PTAP inh -4% and SW480 rerep 0%.
Screening O=C(O)C(=O)/C(=C\c1ccccc1)c1ccc2ccccc2n1 returned KB-V1 MDR tox inactive, RGS4 inh -9%, KB-3-1 tox inconclusive, MCF10A rerep 0%, TSG101-PTAP inh inconclusive and SW480 rerep 0%.
Screening CCOc1ccc(-n2c(SCc3cc(=O)oc4cc(C)ccc34)nnc2-c2cccnc2)cc1 returned KB-V1 MDR tox inconclusive, RGS4 inh 4%, KB-3-1 tox inactive, MCF10A rerep 1%, TSG101-PTAP inh 0% and SW480 rerep 2%.
COc1cc(Cl)c(C)cc1NC(=O)Cn1ncc2c3ccccc3n(Cc3ccccc3)c2c1=O was read as KB-V1 MDR tox inactive, RGS4 inh 17% and KB-3-1 tox inactive.
`Cc1cccc(C(=O)Nc2sc3c(c2C(=O)O)CCC3)c1` gave KB-V1 MDR tox inactive, RGS4 inh -11%[56.9 µM], KB-3-1 tox inconclusive, MCF10A rerep -5%, TSG101-PTAP inh -4% and SW480 rerep -12%.
For CCC(C)NS(=O)(=O)c1ccc(NC(=O)C(Sc2ccccc2)c2ccccc2)cc1 (centres undefined) the results were KB-V1 MDR tox 16µM*, RGS4 inh 5%, KB-3-1 tox inconclusive, MCF10A rerep inconclusive, TSG101-PTAP inh 0% and SW480 rerep inconclusive.
For Cc1ccc(-c2noc(CCC(=O)N3CCCc4ccccc43)n2)cc1 the results were KB-V1 MDR tox 23µM*, RGS4 inh 4%, KB-3-1 tox inactive, MCF10A rerep 14%, TSG101-PTAP inh -3% and SW480 rerep -3%.
For Cc1cc(Cl)ccc1OCC(=O)Nc1ccccc1N1CCOCC1 the results were KB-V1 MDR tox 15µM*, RGS4 inh 7%[11.4 µM], KB-3-1 tox inconclusive, MCF10A rerep 21%, TSG101-PTAP inh -3% and SW480 rerep 1%.
`C=CCn1c(NC(=O)c2ccc(C)cc2)c(C#N)sc1=N` gave KB-V1 MDR tox 1.3µM*, RGS4 inh -4%, KB-3-1 tox 5.2µM*, MCF10A rerep inconclusive, TSG101-PTAP inh -5% and SW480 rerep 1%.
Screening CCOC(=O)c1c(NC(=O)C2=C(C)NC(=S)NC2c2ccc(F)cc2)sc(C)c1C (centres undefined) returned KB-V1 MDR tox inconclusive, RGS4 inh -27%, KB-3-1 tox inactive, MCF10A rerep 18µM*, TSG101-PTAP inh -11% and SW480 rerep inconclusive.
`Cc1cc(=O)[nH]c(SCc2csc(-c3ccccc3)n2)n1` gave KB-V1 MDR tox 23µM*, RGS4 inh 10%, KB-3-1 tox inactive, MCF10A rerep 10%, TSG101-PTAP inh -1% and SW480 rerep -60%.
`COCCNC(=O)C(C#N)c1nc2ccccc2nc1N1CCCCCC1` (centres undefined) gave KB-V1 MDR tox 4.1µM*, RGS4 inh -8%, KB-3-1 tox inactive, MCF10A rerep inconclusive, TSG101-PTAP inh -3% and SW480 rerep -210%.
Screening COc1ccc(-c2nn(C)c(=O)c3ccccc23)cc1NC(=O)COc1ccc(C)cc1 returned KB-V1 MDR tox inactive, RGS4 inh 3%, KB-3-1 tox inconclusive, MCF10A rerep 20%, TSG101-PTAP inh 0% and SW480 rerep 2%.
For CCn1cc([N+](=O)[O-])c(C(=O)Nc2ccc(Cn3nc(C)cc3C)cc2)n1 the results were KB-V1 MDR tox inactive, RGS4 inh -6%, KB-3-1 tox inactive, MCF10A rerep 1%, TSG101-PTAP inh -9% and SW480 rerep -5%.
CC(Sc1nnc2ccccn12)C(=O)Nc1ccc(Cl)cn1 (centres undefined) was read as KB-V1 MDR tox inactive, RGS4 inh -15%, KB-3-1 tox inactive, MCF10A rerep -10%, TSG101-PTAP inh -10% and SW480 rerep -2%.
For Cn1c(=O)n(C)c2cc(N3CCCCC3)c(NC(=O)c3c(F)cccc3F)cc21 the results were KB-V1 MDR tox inactive, RGS4 inh 10% and KB-3-1 tox inactive.

Assay outcomes: PubChem BioAssay, National Center for Advancing Translational Sciences (NCATS)
